Experimental data reported in paper PMC4336329 (PLoS ONE, 2015).
Out of some 310,000 compounds screened, about 14,000 (4.5%) showed an effect of 50% or more. The effect is printed as a negative number. The list comes from a sample in which strong results are over-represented; it also holds similar structures and randomly drawn compounds.

biological target: human ether-à-go-go-related gene (hERG) potassium channel (human, UniProt Q12809); test: primary screen, population patch clamp on CHO cells stably expressing hERG; higher = less effect of the substance
Sequence (Q12809 whole entry, looked up): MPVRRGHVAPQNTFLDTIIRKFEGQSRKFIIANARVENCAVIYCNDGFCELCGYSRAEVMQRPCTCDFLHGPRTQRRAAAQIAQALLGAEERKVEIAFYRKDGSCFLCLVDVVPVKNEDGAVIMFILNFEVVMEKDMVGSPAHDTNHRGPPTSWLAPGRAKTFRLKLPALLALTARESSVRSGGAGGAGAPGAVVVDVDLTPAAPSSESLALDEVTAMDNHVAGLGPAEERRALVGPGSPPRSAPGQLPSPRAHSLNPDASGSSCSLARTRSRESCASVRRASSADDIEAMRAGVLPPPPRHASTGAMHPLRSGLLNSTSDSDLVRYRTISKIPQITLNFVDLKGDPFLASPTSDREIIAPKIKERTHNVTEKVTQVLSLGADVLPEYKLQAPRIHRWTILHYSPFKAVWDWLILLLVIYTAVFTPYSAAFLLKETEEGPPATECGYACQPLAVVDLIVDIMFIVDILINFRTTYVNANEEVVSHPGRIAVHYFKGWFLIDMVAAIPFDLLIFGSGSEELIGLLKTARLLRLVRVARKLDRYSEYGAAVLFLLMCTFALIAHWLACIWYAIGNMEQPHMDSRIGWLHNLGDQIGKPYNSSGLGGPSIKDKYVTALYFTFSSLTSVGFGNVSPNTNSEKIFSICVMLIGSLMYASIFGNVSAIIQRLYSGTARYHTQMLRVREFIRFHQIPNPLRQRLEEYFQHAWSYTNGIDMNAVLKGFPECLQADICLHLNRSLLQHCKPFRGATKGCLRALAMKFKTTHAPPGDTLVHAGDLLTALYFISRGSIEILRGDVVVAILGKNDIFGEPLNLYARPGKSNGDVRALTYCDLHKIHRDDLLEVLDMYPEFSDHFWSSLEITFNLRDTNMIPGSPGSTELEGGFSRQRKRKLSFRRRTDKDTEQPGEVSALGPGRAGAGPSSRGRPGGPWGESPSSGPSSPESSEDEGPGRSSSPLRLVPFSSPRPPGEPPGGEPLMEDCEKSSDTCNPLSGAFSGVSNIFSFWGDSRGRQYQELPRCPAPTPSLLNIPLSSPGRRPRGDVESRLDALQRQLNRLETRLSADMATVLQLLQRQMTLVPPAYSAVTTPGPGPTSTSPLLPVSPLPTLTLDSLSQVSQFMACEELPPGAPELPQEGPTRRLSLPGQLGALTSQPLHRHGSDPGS
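Note: peak tail current of the secondary pulse compared with the same well before compound.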

Row | Structure (SMILES) | hERG current change (%, negative = inhibition) at 10uM [%]
1 | CCOc1ccccc1-c1nc(CN2CCCN(C(=O)c3ccco3)CC2)c(C)o1 | 9.83
2 | N/C(=N\[N+](=O)[O-])N1CCN(C(=O)OC2CCCC2)CC1 | 19.4
3 | N#Cc1nc(COc2ccc(F)cc2)oc1N1CCN(Cc2ccccc2)CC1 | -75.3
4 | O=C(c1ccc2c(c1)OCCO2)C1CCN(C(=O)c2ccc(F)cc2)CC1 | -13
5 | C=CCNC(=O)CN1CCC(c2nc3ccccc3[nH]2)CC1 | 7.7
6 | CC1(C)Cc2cccc(OCC(=O)Nc3ccccc3N3CCOCC3)c2O1 | -10.8
7 | Cn1c2ccccc2c2cnn(CC(=O)N3CCC4(CC3)OCCO4)c(=O)c21 | -22.2
8 | CC1CCCN(C(=O)Cn2nnc(-c3ccccc3F)n2)C1 (centres unmarked) | 13.8
9 | Cc1cccc(NC(=O)CSc2nc3ccccc3nc2N2CCCCC2)c1 | -36.5
10 | CCOC(=O)Cn1c2c(c(=N)c3c1CCC3)CCCC2.Cl | 18.5
11 | Cc1cc(/C=C(/C#N)C(=O)Nc2ccccc2)c(C)n1-c1cccnc1 | -28.5
12 | COc1ccc(C)cc1S(=O)(=O)NCCN1CCOCC1 | 17.5
13 | COc1cc(C(CC(=O)Nc2ccc(C)cn2)N2Cc3ccccc3C2=O)cc(OC)c1OC (centres unmarked) | -1.38
14 | CC(C)(C)NC(=O)C(OC(=O)c1cccs1)c1ccccc1 (centres unmarked) | 58.8
15 | CS(=O)(=O)Nc1cccc(C2=NN(S(=O)(=O)c3ccccc3)C(c3cccs3)C2)c1 (centres unmarked) | -1.94
16 | Cc1ccc(Cn2c(=O)n(Cc3ccco3)c(=O)c3ccccc32)cc1 | 16.3
17 | CCOC(=O)c1c(CN2CCOCC2)n(-c2ccccc2)c2ccc(O)cc12 | -69.2
18 | COC(C(=O)Nc1ccc(S(=O)(=O)Nc2ccc(C)c(C)c2)cc1)c1ccccc1 (centres unmarked) | 15.3
19 | COCc1ccc(C(=O)NC2CC(C)(C)Cc3c2cnn3-c2ccc(OC)cc2)o1 (centres unmarked) | -29.3
20 | Cc1onc(-c2ccccc2Cl)c1C(=O)O/N=C(\N)c1ccc([N+](=O)[O-])o1 | -43.6
21 | Cc1cc(Cl)ccc1NC(=S)N(CCCN1CCOCC1)Cc1cccs1 | -32.2
22 | CCN(CC)C(=O)CSc1nnc(-c2ccncc2)n1N | 13.4
23 | CCc1cc(=O)oc2cc(C)c3c(C)coc3c12 | 16.3

Row | Structure (SMILES) | hERG current change (%, negative = inhibition) at 10uM [%]
24 | Cc1cccc(-n2c(C)nc3c(cnn3-c3ccc(F)cc3)c2=O)c1 | -12.6
25 | CCOc1cc(/C=N/NC(=O)CN2CCCCC2)ccc1OCc1cccc(Cl)c1 | -45.3
26 | Cc1c(CCOC(=O)CC23CC4CC(CC(C)(C4)C2)C3)sc[n+]1CC(=O)c1ccccc1.[Br-] | -56.8
27 | O=C(NC1CC2CCCC(C1)N2Cc1ccccc1)C1CCCCC1 (centres unmarked) | -25.2
28 | O=C(c1cc2nc(-c3ccccc3)cc(-c3ccccc3)n2n1)N1CCN(C(=O)c2ccco2)CC1 | -56.9
29 | CCOC(=O)C1(P(=O)(c2ccc(Cl)cc2)c2ccc(Cl)cc2)CCC1 | -25.2
30 | O=C(NCCCN1CCCC1=O)c1cc(S(=O)(=O)N2CCOCC2)ccc1Cl | 13.9
31 | O=C(NCCCN1CCCC1=O)c1ccc(OCc2ccccc2)cc1 | -12.9
32 | Cc1cc(C(=O)N2CCCC(N3CCN(c4ccc(F)cc4)CC3)C2)no1 (centres unmarked) | -37.7
33 | CCn1cc(CN2CCN(Cc3cccc(OC)c3)C(CCO)C2)c(C)n1 (centres unmarked) | -14.4
34 | COc1cccc(-c2cn(C[C@H]3CC[C@@H]([C@@H]4CC[C@H](Cn5cc(-c6cccc(OC)c6)nn5)O4)O3)nn2)c1 | -72.7
35 | CC(C)[C@H](NC(=O)c1c(F)cccc1F)C(=O)N1CCN(c2ccc(F)cc2)CC1 | -54.2
36 | COc1ccc(N(C)S(=O)(=O)c2ccc(Cl)c(C(=O)NCC(C)(C)N3CCOCC3)c2)cc1 | -41.5
37 | CC(=O)c1ccc(NS(=O)(=O)c2ccc3c(c2)CCC(=O)N3)cc1 | 8.49
38 | Clc1c(-c2nnc3n2CCCCC3)sc2ccccc12 | -13.9
39 | CNC(=O)c1[nH]cnc1C(=O)Nc1ccc(OC)cc1 | 20.8
40 | CN(CCOc1cccc2ccccc12)Cc1ccccc1.O=C(O)C(=O)O | 0.659
41 | N#CCC(=O)N/N=C/c1ccc(N2N=C(c3ccccc3)CC2c2ccccc2)cc1 (centres unmarked) | 25
42 | COc1ccc(NC(=S)N(CCN(C)C)C(C)c2ccncc2)cc1Cl (centres unmarked) | -59.9
43 | COC(=O)c1ccc(NC(=O)CCN2CCN(c3ccccc3)CC2)cc1 | -28.9
44 | Cc1cc(Cl)ccc1OCCCC(=O)N1CCN(C)CC1 | -30
45 | CN(C)C(=O)CCC(=O)N1CCCCC1C(=O)Nc1ccc(Oc2ccccc2F)cc1 (centres unmarked) | -43.9
46 | COc1cc(C(NC=O)C(=O)Nc2c(C)cccc2C)ccc1O (centres unmarked) | 15.1

Row | Structure (SMILES) | hERG current change (%, negative = inhibition) at 10uM [%]
47 | COC(=O)C(NC(=O)c1ccc(F)cc1)(Nc1ncc(S(=O)(=O)c2ccc([N+](=O)[O-])cc2)s1)C(F)(F)F (centres unmarked) | -52.9
48 | COCC(C)n1c(C)cc(C(=O)CSc2cc(C)c3ccccc3n2)c1C (centres unmarked) | 4.64
49 | CCN(CC)CCNC(=O)CCn1nc(-c2ccc(Cl)cc2)ccc1=O | -34.4
50 | CCCCN(CCCNC(=O)CN1C(=O)COc2ccc(S(=O)(=O)N3CCC(C)CC3)cc21)Cc1ccccc1 | -76.6
51 | Cl.Clc1ccc(SCCOCCN2CCc3ccccc3C2)cc1 | -53.7
52 | CC1CCN(CCc2nc3cc(NS(=O)(=O)c4ccccc4)ccc3n2C)CC1 | -65.5
53 | CCN(C(=O)CSc1ccc2c(c1)OCCO2)C1CCS(=O)(=O)C1 (centres unmarked) | 9.65
54 | CCCNC(=O)CCc1c(C)nc2c(c(C)nn2-c2ccc(C)cc2)c1C | -0.266
55 | O=C(c1ccccc1)N1CCN=C1SCc1ccc([N+](=O)[O-])cc1 | -56.4
56 | COc1ccccc1NC(=O)Cn1c(CN2CCCCC2)nc2ccccc2c1=O | -43.7
57 | COc1ccc2[nH]c(C)c(CCNCc3cn(C)c4ccccc34)c2c1.O=C(O)C(=O)O | -27.8
58 | Cc1c(-c2cccc(Cl)c2)nc2ccccc2c1C(=O)NC1CC1 | -60.6
59 | Cc1c(N/C=C/C(=O)C(F)(F)F)c(=O)n(-c2ccccc2)n1C | 20.2
60 | CCN(CC)CCN(Cc1cc2cc(C)c(C)cc2[nH]c1=O)C(=S)NCc1ccco1 | -52.8
61 | O=C(NCCCn1ccnc1)C(Cc1ccc([N+](=O)[O-])cc1)N1C(=O)c2ccccc2C1=O (centres unmarked) | -62.3
62 | CC(=O)NCc1nnc2c3ccccc3c(-c3ccccc3)nn12 | -31.9
63 | Cc1cc(C)c2cc(C(=O)Nc3ccc4c(c3)OCO4)[nH]c2c1 | 16.2
64 | C/C(=N\NC(=O)c1ccncc1)c1cc2ccccc2o1 | -20.5
65 | COC(=O)c1c(NC(=O)CSc2nccn2C)sc(C)c1C | -15.8
66 | O=C(C1CC=CCC1)N1CCC(CO)(Cc2ccc(Cl)cc2)CC1 (centres unmarked) | -7.77
67 | Cc1cc(S(=O)(=O)Nc2nc(CN3CCOCC3)nc3sc4c(c23)CCCC4)ccc1F | -17.2
68 | CCCCCCC1CC(CC(=O)Nc2ccc([N+](=O)[O-])cc2)C(=O)O1 (centres unmarked) | -12.4
69 | CC(C)Cn1nc(C(=O)Nc2cccc(C(=O)NC3CC3)c2)c2ccccc2c1=O | -71.6

Row | Structure (SMILES) | hERG current change (%, negative = inhibition) at 10uM [%]
70 | O=NNc1nc2ccccc2n1Cc1ccccc1 | -1.83
71 | COc1ccc(CCNC(=O)c2cc3c(=O)n4ccccc4nc3n(CCCN3CCOCC3)c2=N)cc1OC | -75.1
72 | CC(C)=N/N=C(\c1cccc([N+](=O)[O-])c1)C12CN3CN(CN(C3)C1)C2 | 7.66
73 | O=C(/C=C/c1ccc([N+](=O)[O-])s1)N1CCN(c2ccccc2)CC1 | -37
74 | O=C(c1cc(C2CC2)on1)N1CCCC(N2CCN(c3cccc(C(F)(F)F)c3)CC2)C1 (centres unmarked) | -48.7
75 | O=C(CSc1nnc(-c2cccs2)n1-c1ccccc1)NCc1ccc2c(c1)OCO2 | -43.7
76 | O=C1NCN(c2ccccc2)C12CCNCC2 | 3.05
77 | COC(=O)C1=C(C(=O)OC)[C@@H]2N(C)c3ccc(OC)cc3[C@@]23C[C@@H](C(=O)OC)N(C(=O)NC2CCCCC2)C3=N1 | -26
78 | CCN1C(=O)CC(N2CCN(c3ccc(C(=O)c4ccncc4)cc3)CC2)C1=O (centres unmarked) | -12.3
79 | COCCNc1ccc(S(=O)(=O)N2CCCC2)cn1 | 13.2
80 | O=[N+]([O-])c1ccc(-c2nn(-c3ccccc3)cc2/C=N/n2c(-c3ccncc3)n[nH]c2=S)cc1 | 19.4
81 | COc1cccc(-n2nnnc2SCC(=O)NCc2ccco2)c1 | -2.06
82 | Cc1csc(NC(=O)c2ccccc2)n1 | 16.8
83 | COc1cc2c(cc1OC)CN(c1nc(CN3CCCCC3)nc3sc4c(c13)CCCC4)CC2 | -81.2
84 | c1ccc(N2CCN(c3nc4ccccc4[nH]3)CC2)nc1 | -64.4
85 | N#C/C(C(=O)N1CCOCC1)=c1/s/c(=C\c2ccccn2)c(=O)n1-c1ccccc1 | 17.6
86 | CN1CCN(CC(O)COC(c2ccccc2)c2ccccc2)CC1 (centres unmarked) | 11.2
87 | NC(=O)CCC(=O)N1CCCC(C(=O)c2ccc(C(F)(F)F)cc2)C1 (centres unmarked) | 1
88 | Cc1ccc(-c2c(C)sc3nc(CN4CCN(CC(=O)NC5CC5)CC4)[nH]c(=O)c23)cc1 | -71.5
89 | Clc1ccccc1CN1CCN(c2cccc3[nH]ccc23)CC1 | 3.09
90 | O=C(Cn1cc[n+](CC(=O)c2ccccc2)c1)c1ccccc1.[Br-] | 0.024
91 | O=C(NCCCN1CCCC1)[C@H](CSCc1ccccc1)N1Cc2ccccc2C1=O | -56.8
92 | COc1ccc(C(=S)N2CCOCC2)cc1OC(=O)c1ccc([N+](=O)[O-])cc1[N+](=O)[O-] | -52
